Source: PubChem (National Center for Advancing Translational Sciences (NCATS))
Chronic BCR inh = blocks chronic active B-cell receptor signaling; ABC-DLBCL IkBa-CBG/CBR reporter, luminescence ratio, 4 h; Potency, µM (doses to about 46.1 µM), actives largely listed as inhibitors; 0.05% of 340,000 active; active = well fitted inhibition curve with a large enough effect in the signal ratio, with a control signal flat, not every such curve was filed as active; inconclusive = small, poorly fitted or top-dose-only effect, or effect the other way, or a change in a side signal; the % refers to the signal ratio
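TMD8 human ABC-DLBCL cells with doxycycline-inducible IκBα–green luciferase fusion and unfused red luciferase, in 0.5% FBS medium; compounds up to 46 uM, 4 h at 37C. Green/red luminescence ratio, filter-overlap corrected, fitted to concentration-response curves.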
TDP1 cell noCPT = qHTS for Inhibitors of human tyrosyl-DNA phosphodiesterase 1 (TDP1): qHTS in cells in absence of CPT; DT40 Tdp1-/- hTDP1 cells, no CPT, ATP luminescence, 48 h; Potency, µM (highest dose often 46.2 µM), usual class: inhibitors; 15% of 420,000 active; AID 686978, 2013; note: nearly all actives have a fitted effect of over 55% in size
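Luminescent ATP content (CellTiter-Glo) served as the growth readout. Knockout chicken DT40 cells expressing human TDP1 were exposed to compounds without camptothecin for a minimum 48 hr at 37 °C.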
SW480 rerep = inducers of DNA re-replication in SW480 colon cancer cells | SW480 DNA re-replication, Hoechst DNA content imaging, 48 h | Potency, µM (titrated, usually from 46.1 µM), hits mostly activators | 1.8% of 340,000 active | AID 624297; note: nearly all actives have a fitted effect of over 55% in size
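First, 250 cells per well were seeded. Next, compound or vehicle (23 nL) was pinned in, plates sat 48 hr at 37 C. Finally Hoechst was added for 40 min before fluorescence scanning.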
IL-1B inflam inh = blocks inflammasome-driven IL-1 beta release; 4.7% of 360,000 active; THP-1 LPS/ATP IL-1B secretion, AlphaLISA, 16 h; active compounds read low; activity change, % at 57.5 µM; AID 743279; in the data active = activity change below about -50%; inconclusive = mostly about -30% to -49%
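Secreted IL-1B measured by AlphaLISA bead assay after 16 h compound exposure of THP-1 cells; compounds (final up to 57.5 uM) added 1 h before LPS (250 ng/mL) and ATP (1.25 mM) stimulation; lower signal means less secretion.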
DT40 TDP1 CPT = DT40-hTDP1 cell growth loss with CPT; chicken DT40 Tdp1-/-;hTDP1 cells + 20 nM CPT, ATP luminescence, 48 h; Potency, µM (top dose mostly 46.2 µM), hits mostly inhibitors; 12% of 420,000 active; note: nearly all actives have a fitted effect of over 55% in size
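Chicken DT40 Tdp1-/- cells complemented with human TDP1, 400 cells/well, exposed to compounds plus 20 nM camptothecin for at least 48 h at 37 C; viability read as ATP content by CellTiter-Glo luminescence.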
MCF10A rerep = DNA re-replication induction in MCF 10a cells | MCF 10A DNA re-replication, Hoechst nuclear intensity, 48 h | 2.9% of 350,000 active | Potency, µM (doses to about 46.1 µM), actives largely listed as activators; note: nearly all actives have a fitted effect of over 50% in size
Large screens that a line does not name were inactive. The list is not random: actives were taken first. Their share in the collection is about 19%. Unless noted, calls come from the whole dose curve; as a rule, active = well fitted curve in the direction sought with a large enough effect; inconclusive = small, poorly fitted or top-dose-only effect, or another doubt; inactive = no such curve, though single readings can be large; an effect the other way counts as inactive or inconclusive.

CC(C)=CCC/C(C)=C/CNC(=O)C[C@H]1C[C@H](C(=O)N2CCOCC2)[C@@]2(C)c3[nH]c4cc(CCC(=O)N(C)C)ccc4c3CCN2C1=O	Chronic BCR inh inconclusive, TDP1 cell noCPT 16.4µM, SW480 rerep inconclusive, DT40 TDP1 CPT 23.1µM
COc1cc(/C=C/C(=O)OCC(=O)N2CCCCCC2)cc(OC)c1OC	TDP1 cell noCPT inconclusive (no result: Chronic BCR inh, SW480 rerep, MCF10A rerep)
CCCC1C(=O)Nc2ccccc2N1C(=O)c1ccc(C(C)(C)C)cc1 (configuration not stated)	Chronic BCR inh inconclusive, TDP1 cell noCPT 20.6µM, SW480 rerep inconclusive, IL-1B inflam inh -82.1, DT40 TDP1 CPT inconclusive, MCF10A rerep 25.9µM
Cc1ccc(C(=O)NNC(=O)CCCN2C(=O)/C(=C/c3ccccc3Cl)SC2=S)cc1	Chronic BCR inh inconclusive, TDP1 cell noCPT inconclusive, IL-1B inflam inh -106.9, DT40 TDP1 CPT inconclusive
CS(=O)(=O)Nc1cccc(-c2cncnc2NCc2ccccc2)c1	none (no result: Chronic BCR inh, SW480 rerep, IL-1B inflam inh, MCF10A rerep)
COc1ccc(N2CCN(C(=O)CN(c3ccc(OC)cc3)S(=O)(=O)c3ccccc3)CC2)cc1	Chronic BCR inh inconclusive, TDP1 cell noCPT 23µM, DT40 TDP1 CPT 13µM
c1ccc(C[C@H]2CN=C(Nc3ccccc3)N2CCC2CCCC2)cc1	Chronic BCR inh inconclusive, TDP1 cell noCPT 15µM, IL-1B inflam inh inconclusive, DT40 TDP1 CPT inconclusive
Cc1ccc(/C=C/C(=O)OCC(=O)NCc2cccs2)o1	none
CC(Sc1nnc(C2CC2)n1C1CC1)C(=O)c1ccc(F)cc1 (configuration not stated)	none
COc1cc(=O)n2c(c1C(=O)NC(C)c1ccco1)CCN(Cc1cc(C)ccc1C)CC2 (configuration not stated)	none (no result: Chronic BCR inh, SW480 rerep, IL-1B inflam inh, MCF10A rerep)
O=c1[nH]c(Cc2ccccc2)nc2scc(-c3ccccc3)c12	TDP1 cell noCPT inconclusive, DT40 TDP1 CPT inconclusive, MCF10A rerep inconclusive
CCOc1ccccc1C(=O)Nc1ccc(S(=O)(=O)Nc2onc(C)c2C)cc1	none (no result: Chronic BCR inh, SW480 rerep, IL-1B inflam inh, MCF10A rerep)
CC(C)C[C@@H](CNCC(=O)[C@H](Cc1c[nH]c2ccccc12)NC(=O)c1[nH]cnc1C(=O)N[C@@H](C)CN)NC(=O)c1nc[nH]c1C(=O)N[C@@H](Cc1ccccc1)C(=O)O	MCF10A rerep inconclusive (no result: Chronic BCR inh)
COc1ccc(CCNC(=O)c2cc(=O)[nH]c3ccc(S(=O)(=O)N4CCCCC4C)cc23)cc1OC (configuration not stated)	Chronic BCR inh inconclusive (no result: SW480 rerep, IL-1B inflam inh, MCF10A rerep)
CCCCC(CC)CNC(=O)C(Cc1ccccc1)NS(=O)(=O)c1ccc2c(c1)CCC(=O)N2 (configuration not stated)	SW480 rerep inconclusive, DT40 TDP1 CPT inconclusive
CNC(=S)N1CCN=C1Nc1nc(C)cc(C)n1	none
CCOc1ccc(S(=O)(=O)c2c(C(=O)c3ccc(C)cc3)cnc3cc4c(cc23)OCCO4)cc1	IL-1B inflam inh inconclusive
Nc1ncnc(Oc2ccccc2F)c1[N+](=O)[O-]	IL-1B inflam inh -89
Cc1ccc(C)c(NC(=S)Nc2cccc3cnccc23)c1	Chronic BCR inh inconclusive, TDP1 cell noCPT 16µM, SW480 rerep 13µM, DT40 TDP1 CPT 15µM, MCF10A rerep inconclusive
COC(=O)C1CCN(C(=O)CN2C(=O)NC3(CCC(C)CC3)C2=O)CC1 (configuration not stated)	Chronic BCR inh inconclusive, TDP1 cell noCPT inconclusive
COc1ccc(-c2nnn(Cc3ccccc3)n2)cc1OC	none
O=C(Nc1ccccc1)C1=C[C@@H](c2coc3ccccc3c2=O)C[C@@H](OCCCCO)O1	TDP1 cell noCPT 9.2µM, DT40 TDP1 CPT inconclusive
CCN1CCCC1CNC(=O)c1ccc2c(c1)N(Cc1cccc(Cl)c1)C(=O)c1ccccc1S2(=O)=O (configuration not stated)	Chronic BCR inh inconclusive, IL-1B inflam inh inconclusive
CC(C)N1CC2(CC(c3ccccc3C(F)(F)F)=NO2)CN1C(=O)c1ccco1 (configuration not stated)	TDP1 cell noCPT 8.2µM, DT40 TDP1 CPT inconclusive (no result: Chronic BCR inh, SW480 rerep, MCF10A rerep)
COc1ccc(CN2CCN(C(=O)CCC(=O)Nc3nnc(CC(C)C)s3)CC2)cc1F	TDP1 cell noCPT 4.61µM, DT40 TDP1 CPT 3.26µM
CCN(CC)Cc1c(O)ccc2c(=O)c(-c3ccccc3OC)coc12	SW480 rerep inconclusive
Cc1ccc(-n2ncc(C(=O)NCc3ccccn3)c2C2CCN(C(=O)OC(C)(C)C)CC2)cc1C	TDP1 cell noCPT 18µM, DT40 TDP1 CPT inconclusive (no result: Chronic BCR inh, SW480 rerep, IL-1B inflam inh, MCF10A rerep)
CC(C)C1C(=O)N(Cc2cn(Cc3ccco3)nn2)CCS(=O)(=O)N1Cc1ccc(-c2ccccc2)cc1 (configuration not stated)	TDP1 cell noCPT 18.4µM, DT40 TDP1 CPT inconclusive (no result: Chronic BCR inh, SW480 rerep, MCF10A rerep)
CCOc1ccc(NS(=O)(=O)c2ccc(C(=O)N3CCCC(C)C3)cc2)cc1 (configuration not stated)	TDP1 cell noCPT 16µM, SW480 rerep inconclusive, DT40 TDP1 CPT 16µM
CC(C)n1c(CNC(=O)c2ccccc2F)nnc1SCC(=O)c1ccc(F)cc1	none (no result: Chronic BCR inh)
O=C(CNc1cccc(Cl)c1)NNC(=S)NCc1ccccc1	TDP1 cell noCPT 23µM, DT40 TDP1 CPT inconclusive
COc1ccc(C(C)C)cc1S(=O)(=O)NCCc1c(C)[nH]c2c(Cl)cccc12	TDP1 cell noCPT inconclusive, DT40 TDP1 CPT 29.1µM (no result: Chronic BCR inh, SW480 rerep, IL-1B inflam inh, MCF10A rerep)
Cc1ccc(CCNC(=O)C2COc3ccccc3C2)cc1 (configuration not stated)	DT40 TDP1 CPT inconclusive (no result: Chronic BCR inh, SW480 rerep, IL-1B inflam inh, MCF10A rerep)
O=C(Nc1cccc(C(F)(F)F)c1)c1csc([C@H]2C[C@H](O)[C@@H](CO)O2)n1	TDP1 cell noCPT inconclusive, DT40 TDP1 CPT inconclusive (no result: Chronic BCR inh, SW480 rerep, MCF10A rerep)
O=c1cc(C(F)(F)F)[nH]c2ccc(OC(F)(F)F)cc12	Chronic BCR inh inconclusive, TDP1 cell noCPT 13µM, DT40 TDP1 CPT 21µM, MCF10A rerep inconclusive (no result: IL-1B inflam inh)
CC(C)C[C@H]1CN=C(Nc2ccccc2)N1CC1CCCC1	TDP1 cell noCPT 16µM, DT40 TDP1 CPT inconclusive
Cc1ccc(CN2CCSc3ccc(C(=O)Nc4ccc(F)cc4F)cc32)cc1	TDP1 cell noCPT inconclusive, DT40 TDP1 CPT 16µM (no result: Chronic BCR inh, SW480 rerep, IL-1B inflam inh, MCF10A rerep)
CC1CCc2nc(/C(C#N)=C/c3ccncc3)sc2C1 (configuration not stated)	Chronic BCR inh inconclusive, TDP1 cell noCPT inconclusive, SW480 rerep 7.31µM, DT40 TDP1 CPT 18.4µM, MCF10A rerep inconclusive
Cc1ccccc1NC(=S)Nc1cccc2cnccc12	TDP1 cell noCPT inconclusive, DT40 TDP1 CPT inconclusive
